Binding signal data for one sequence are collected here from article PMC7862700, “An all-to-all approach to the identification of sequence-specific readers for epigenetic DNA modifications on cytosine”.

Holding throughout (assay): DAPPL (digital affinity profiling via proximity ligation, sequencing); 10 mM Tris-HCl pH 7.5, 50 mM NaCl, 1 mM DTT, 4% glycerol, room temperature, 30 min; GST-TFs on glutathione beads, 16-mer random dsDNA library, 0.1% formaldehyde crosslink after washing; high values mean tight binding
For assay [1], the target named is T1, FEV (Homo sapiens, UniProt Q99581 1-238).
T1 sequence: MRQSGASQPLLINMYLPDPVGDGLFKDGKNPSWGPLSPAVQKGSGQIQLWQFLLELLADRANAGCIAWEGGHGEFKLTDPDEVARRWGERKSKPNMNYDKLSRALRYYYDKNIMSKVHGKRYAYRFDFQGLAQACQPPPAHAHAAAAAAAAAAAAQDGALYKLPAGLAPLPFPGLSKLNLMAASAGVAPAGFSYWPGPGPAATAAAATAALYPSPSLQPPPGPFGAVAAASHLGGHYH
To be noted: protein: recombinant; tags: N-terminal GST; dsDNA, one strand shown. The gist of the method:
(§1)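 Human transcription factors fused to GST were expressed in yeast, captured on glutathione beads, given DNA barcodes and pooled with a GST-only negative control. Pools were incubated with 200 nmole of a 16-mer random double-stranded DNA library in Tris/NaCl/DTT/glycerol buffer at room temperature for 30 min. They were then washed, crosslinked with 0.1% formaldehyde, proximity-ligated (BsaI/T4 ligase, 1 h, 37 °C), PCR-amplified and sequenced on an Illumina NextSeq500. Binding signal is each 6-mer's read frequency for a factor divided by its frequency for the GST control.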

In assay [2] the target is ETV5 (Homo sapiens, UniProt P41161 1-510). Particulars: protein: recombinant; tags: N-terminal GST; dsDNA, one strand shown. The method, boiled down: as §1
Chain of ETV5 (P41161 whole entry): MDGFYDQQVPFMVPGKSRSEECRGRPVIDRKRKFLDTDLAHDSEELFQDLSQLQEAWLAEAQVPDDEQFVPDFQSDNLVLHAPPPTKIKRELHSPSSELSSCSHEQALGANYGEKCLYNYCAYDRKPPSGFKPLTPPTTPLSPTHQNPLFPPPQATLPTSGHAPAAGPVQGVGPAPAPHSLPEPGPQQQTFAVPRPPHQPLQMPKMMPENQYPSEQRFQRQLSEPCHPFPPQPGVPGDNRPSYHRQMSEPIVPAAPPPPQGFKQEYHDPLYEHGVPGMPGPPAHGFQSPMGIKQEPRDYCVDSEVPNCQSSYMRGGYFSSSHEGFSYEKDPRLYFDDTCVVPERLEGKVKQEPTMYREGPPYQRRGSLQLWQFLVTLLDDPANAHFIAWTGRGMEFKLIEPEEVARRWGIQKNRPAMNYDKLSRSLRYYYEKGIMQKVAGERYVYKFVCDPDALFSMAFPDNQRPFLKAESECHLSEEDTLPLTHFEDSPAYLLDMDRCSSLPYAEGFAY
In assay [3] the target is HSF1 (Homo sapiens, UniProt Q00613 1-529). To be noted: protein: recombinant; tags: N-terminal GST; chain copies: 3; dsDNA, one strand shown. The gist of the method: as §1
Chain of HSF1 (Q00613 whole entry): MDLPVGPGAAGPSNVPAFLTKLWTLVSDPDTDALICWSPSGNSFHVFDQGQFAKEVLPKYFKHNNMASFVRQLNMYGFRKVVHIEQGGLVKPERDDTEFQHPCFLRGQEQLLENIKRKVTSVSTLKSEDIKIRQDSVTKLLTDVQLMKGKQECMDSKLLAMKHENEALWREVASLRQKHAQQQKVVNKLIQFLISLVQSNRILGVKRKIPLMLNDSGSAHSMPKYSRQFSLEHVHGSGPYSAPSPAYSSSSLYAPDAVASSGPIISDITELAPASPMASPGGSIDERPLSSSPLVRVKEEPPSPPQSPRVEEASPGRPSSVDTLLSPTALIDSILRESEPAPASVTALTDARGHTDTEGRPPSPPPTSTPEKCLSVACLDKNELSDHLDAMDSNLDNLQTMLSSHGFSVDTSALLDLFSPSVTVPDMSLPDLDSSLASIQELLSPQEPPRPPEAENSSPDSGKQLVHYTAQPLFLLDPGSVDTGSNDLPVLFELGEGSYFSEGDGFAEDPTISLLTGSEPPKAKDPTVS
Assay [4] deals with T2, SPIC (Homo sapiens, UniProt Q8N5J4 1-248).
T2 sequence: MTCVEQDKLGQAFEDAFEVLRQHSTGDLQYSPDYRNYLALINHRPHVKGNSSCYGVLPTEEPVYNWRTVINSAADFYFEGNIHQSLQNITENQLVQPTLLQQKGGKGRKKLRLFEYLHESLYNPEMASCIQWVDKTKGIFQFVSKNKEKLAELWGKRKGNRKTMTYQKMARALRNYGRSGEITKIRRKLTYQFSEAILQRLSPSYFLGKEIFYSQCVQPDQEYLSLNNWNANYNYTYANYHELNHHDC
To be noted: protein: recombinant; tags: N-terminal GST; dsDNA, one strand shown. The method, boiled down:
as §1

For assay [5], the target named is ELF4 (Homo sapiens, UniProt Q99607 1-663). Particulars: protein: recombinant; tags: N-terminal GST; dsDNA, one strand shown. The method, boiled down: as §1
Chain of ELF4 (Q99607 whole entry): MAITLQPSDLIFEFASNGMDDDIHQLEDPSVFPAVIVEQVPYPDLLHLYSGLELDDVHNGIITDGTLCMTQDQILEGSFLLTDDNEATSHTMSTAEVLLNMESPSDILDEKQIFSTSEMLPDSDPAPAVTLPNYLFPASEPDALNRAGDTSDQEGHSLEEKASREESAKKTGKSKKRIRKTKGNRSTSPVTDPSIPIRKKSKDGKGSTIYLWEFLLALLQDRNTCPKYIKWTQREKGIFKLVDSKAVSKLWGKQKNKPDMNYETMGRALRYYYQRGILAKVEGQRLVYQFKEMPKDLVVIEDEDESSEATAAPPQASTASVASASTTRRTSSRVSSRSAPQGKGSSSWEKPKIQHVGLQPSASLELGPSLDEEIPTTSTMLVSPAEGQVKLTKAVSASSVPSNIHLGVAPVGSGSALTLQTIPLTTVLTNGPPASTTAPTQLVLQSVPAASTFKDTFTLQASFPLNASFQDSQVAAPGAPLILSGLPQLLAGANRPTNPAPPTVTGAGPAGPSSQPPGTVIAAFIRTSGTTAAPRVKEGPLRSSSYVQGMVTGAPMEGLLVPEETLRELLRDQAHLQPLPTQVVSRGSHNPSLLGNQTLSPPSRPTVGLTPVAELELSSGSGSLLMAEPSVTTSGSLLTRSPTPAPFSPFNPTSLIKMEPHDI
The target in assay [6] is T3, ELK4 (Homo sapiens, UniProt P28324-2 1-405).
T3 sequence: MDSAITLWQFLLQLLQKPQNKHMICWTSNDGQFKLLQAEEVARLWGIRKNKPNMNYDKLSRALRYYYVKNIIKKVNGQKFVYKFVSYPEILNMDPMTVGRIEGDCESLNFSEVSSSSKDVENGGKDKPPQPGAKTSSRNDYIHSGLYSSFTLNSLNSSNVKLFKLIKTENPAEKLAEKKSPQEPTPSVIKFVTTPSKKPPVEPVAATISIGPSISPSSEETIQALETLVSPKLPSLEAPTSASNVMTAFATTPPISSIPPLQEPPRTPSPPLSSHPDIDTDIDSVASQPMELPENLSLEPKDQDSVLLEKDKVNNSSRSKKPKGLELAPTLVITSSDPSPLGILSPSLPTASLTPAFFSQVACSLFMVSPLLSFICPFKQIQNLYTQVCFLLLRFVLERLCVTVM
To be noted: protein: recombinant; tags: N-terminal GST; dsDNA, one strand shown. The method, boiled down:
as §1

Assay [7] addresses T4, ETV2 (Homo sapiens, UniProt O00321 1-342).
T4 sequence: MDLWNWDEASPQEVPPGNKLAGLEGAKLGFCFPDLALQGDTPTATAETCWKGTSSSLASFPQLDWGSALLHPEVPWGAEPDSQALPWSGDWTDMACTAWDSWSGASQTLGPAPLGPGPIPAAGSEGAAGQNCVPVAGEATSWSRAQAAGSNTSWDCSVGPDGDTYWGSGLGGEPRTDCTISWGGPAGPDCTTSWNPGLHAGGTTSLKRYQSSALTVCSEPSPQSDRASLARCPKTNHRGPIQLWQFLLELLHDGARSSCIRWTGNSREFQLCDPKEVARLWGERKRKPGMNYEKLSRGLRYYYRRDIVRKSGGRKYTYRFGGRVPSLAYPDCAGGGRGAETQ
Particulars: protein: recombinant; tags: N-terminal GST; dsDNA, one strand shown. The method, boiled down: as §1

For assay [8], the target named is T5, ELF3 (Homo sapiens, UniProt P78545 1-371).
T5 sequence: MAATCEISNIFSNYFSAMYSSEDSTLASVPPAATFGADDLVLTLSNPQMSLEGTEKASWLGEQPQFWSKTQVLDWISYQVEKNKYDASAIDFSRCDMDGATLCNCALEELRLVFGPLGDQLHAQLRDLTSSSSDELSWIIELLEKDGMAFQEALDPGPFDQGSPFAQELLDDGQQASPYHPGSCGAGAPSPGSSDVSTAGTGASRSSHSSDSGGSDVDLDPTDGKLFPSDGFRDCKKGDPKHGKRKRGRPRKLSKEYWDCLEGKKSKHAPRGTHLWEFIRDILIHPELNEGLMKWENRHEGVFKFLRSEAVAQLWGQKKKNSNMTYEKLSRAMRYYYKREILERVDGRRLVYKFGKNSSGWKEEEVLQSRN
To be noted: protein: recombinant; tags: N-terminal GST; dsDNA, one strand shown. The method, boiled down:
as §1

Assay [9] deals with CRX (Homo sapiens, UniProt O43186 1-299). Particulars: protein: recombinant; tags: N-terminal GST; dsDNA, one strand shown. The gist of the method:
as §1

For assay [10], the target named is ETV1 (Homo sapiens, UniProt P50549 1-477). To be noted: protein: recombinant; tags: N-terminal GST; dsDNA, one strand shown. The gist of the method:
as §1

Assay [11] addresses T6, ERF (Homo sapiens, UniProt P50548 1-548).
T6 sequence: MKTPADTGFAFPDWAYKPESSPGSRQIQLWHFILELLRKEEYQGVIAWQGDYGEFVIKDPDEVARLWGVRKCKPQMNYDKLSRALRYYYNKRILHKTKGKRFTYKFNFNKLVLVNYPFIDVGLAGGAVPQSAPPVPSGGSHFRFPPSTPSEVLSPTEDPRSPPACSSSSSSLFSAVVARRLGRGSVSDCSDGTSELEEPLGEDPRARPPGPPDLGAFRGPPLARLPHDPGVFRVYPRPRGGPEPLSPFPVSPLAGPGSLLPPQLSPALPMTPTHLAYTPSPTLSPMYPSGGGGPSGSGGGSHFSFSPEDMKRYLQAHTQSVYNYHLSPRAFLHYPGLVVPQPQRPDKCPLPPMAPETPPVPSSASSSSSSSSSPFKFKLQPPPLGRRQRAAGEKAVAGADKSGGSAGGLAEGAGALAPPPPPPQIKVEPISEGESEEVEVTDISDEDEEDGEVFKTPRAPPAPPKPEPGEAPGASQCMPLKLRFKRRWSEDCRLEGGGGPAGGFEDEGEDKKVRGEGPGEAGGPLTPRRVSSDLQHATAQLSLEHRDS
Particulars: protein: recombinant; tags: N-terminal GST; dsDNA, one strand shown. The gist of the method:
as §1

The target of assay [12] is T7, ETV3L (Homo sapiens, UniProt Q6ZN32 1-361).
T7 sequence: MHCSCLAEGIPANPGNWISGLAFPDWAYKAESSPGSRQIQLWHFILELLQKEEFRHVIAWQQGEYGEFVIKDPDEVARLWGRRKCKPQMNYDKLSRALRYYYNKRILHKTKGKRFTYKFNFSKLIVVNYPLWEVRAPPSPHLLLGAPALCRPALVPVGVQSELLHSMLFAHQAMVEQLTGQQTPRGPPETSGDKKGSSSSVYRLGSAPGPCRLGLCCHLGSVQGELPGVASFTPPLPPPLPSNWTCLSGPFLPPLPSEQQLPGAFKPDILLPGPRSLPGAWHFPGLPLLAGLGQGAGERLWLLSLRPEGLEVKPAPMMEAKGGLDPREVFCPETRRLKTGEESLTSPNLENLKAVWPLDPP
To be noted: protein: recombinant; tags: N-terminal GST; dsDNA, one strand shown. The method, boiled down: as §1

The target in assay [13] is T8, ETS2 (Homo sapiens, UniProt P15036 1-469).
T8 sequence: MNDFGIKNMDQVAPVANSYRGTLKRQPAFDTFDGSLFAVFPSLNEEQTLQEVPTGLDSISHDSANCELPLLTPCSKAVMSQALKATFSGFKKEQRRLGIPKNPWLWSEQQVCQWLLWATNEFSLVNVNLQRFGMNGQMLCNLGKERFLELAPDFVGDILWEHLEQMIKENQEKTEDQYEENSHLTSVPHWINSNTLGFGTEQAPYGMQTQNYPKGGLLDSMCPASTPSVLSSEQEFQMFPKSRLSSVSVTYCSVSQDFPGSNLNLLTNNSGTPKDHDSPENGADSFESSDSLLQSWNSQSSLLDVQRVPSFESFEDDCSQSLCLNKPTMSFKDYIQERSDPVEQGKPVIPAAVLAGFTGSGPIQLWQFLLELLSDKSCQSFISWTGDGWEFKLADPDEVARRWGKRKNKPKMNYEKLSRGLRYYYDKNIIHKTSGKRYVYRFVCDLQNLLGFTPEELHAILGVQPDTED
To be noted: protein: recombinant; tags: N-terminal GST; dsDNA, one strand shown. The gist of the method: as §1

For assay [14], the target named is T9, SPDEF (Homo sapiens, UniProt O95238 1-335).
T9 sequence: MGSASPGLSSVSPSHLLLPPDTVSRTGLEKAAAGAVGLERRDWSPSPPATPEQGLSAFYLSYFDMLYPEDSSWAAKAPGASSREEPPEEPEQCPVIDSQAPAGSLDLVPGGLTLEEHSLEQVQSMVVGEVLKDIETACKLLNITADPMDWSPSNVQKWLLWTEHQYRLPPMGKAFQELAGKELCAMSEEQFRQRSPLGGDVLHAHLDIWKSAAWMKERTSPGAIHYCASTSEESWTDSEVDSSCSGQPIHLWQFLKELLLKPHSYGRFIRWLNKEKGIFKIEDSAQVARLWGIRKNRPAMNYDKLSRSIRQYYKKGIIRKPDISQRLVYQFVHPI
To be noted: protein: recombinant; tags: N-terminal GST; dsDNA, one strand shown. The gist of the method:
as §1

For assay [15], the target named is T10, ETV7 (Homo sapiens, UniProt Q9Y603 1-341).
T10 sequence: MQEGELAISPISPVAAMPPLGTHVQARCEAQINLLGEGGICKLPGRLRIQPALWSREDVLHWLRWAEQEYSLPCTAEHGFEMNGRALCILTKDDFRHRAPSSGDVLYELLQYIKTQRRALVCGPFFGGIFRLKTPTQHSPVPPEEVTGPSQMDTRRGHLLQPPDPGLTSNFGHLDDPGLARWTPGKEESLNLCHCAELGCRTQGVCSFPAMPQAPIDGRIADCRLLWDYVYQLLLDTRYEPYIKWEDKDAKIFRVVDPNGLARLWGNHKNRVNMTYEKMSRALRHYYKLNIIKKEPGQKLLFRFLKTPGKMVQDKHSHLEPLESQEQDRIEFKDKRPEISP
To be noted: protein: recombinant; tags: N-terminal GST; dsDNA, one strand shown. The gist of the method: as §1

Assay [16] concerns the target T11, ELF5 (Homo sapiens, UniProt Q9UKW6-2 1-255).
T11 sequence: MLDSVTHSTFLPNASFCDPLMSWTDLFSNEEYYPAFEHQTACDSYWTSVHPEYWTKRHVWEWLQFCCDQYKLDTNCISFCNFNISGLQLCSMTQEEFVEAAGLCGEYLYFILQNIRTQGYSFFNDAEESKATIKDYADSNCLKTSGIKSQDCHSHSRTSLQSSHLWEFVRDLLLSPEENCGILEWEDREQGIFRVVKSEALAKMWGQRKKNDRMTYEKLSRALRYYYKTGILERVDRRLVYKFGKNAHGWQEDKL
Particulars: protein: recombinant; tags: N-terminal GST; dsDNA, one strand shown. The gist of the method: as §1

The target in assay [17] is T12, ETV3 (Homo sapiens, UniProt P41162-2 1-143).
T12 sequence: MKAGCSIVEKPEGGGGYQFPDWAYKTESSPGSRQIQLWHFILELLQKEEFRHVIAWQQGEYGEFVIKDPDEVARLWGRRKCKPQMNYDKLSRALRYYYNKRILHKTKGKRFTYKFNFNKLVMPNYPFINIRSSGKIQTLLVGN
To be noted: protein: recombinant; tags: N-terminal GST; dsDNA, one strand shown. The method, boiled down: as §1

In assay [18] the target is ETV6 (Homo sapiens, UniProt P41212 1-452). Particulars: protein: recombinant; tags: N-terminal GST; dsDNA, one strand shown. The method, boiled down: as §1
Chain of ETV6 (P41212 whole entry): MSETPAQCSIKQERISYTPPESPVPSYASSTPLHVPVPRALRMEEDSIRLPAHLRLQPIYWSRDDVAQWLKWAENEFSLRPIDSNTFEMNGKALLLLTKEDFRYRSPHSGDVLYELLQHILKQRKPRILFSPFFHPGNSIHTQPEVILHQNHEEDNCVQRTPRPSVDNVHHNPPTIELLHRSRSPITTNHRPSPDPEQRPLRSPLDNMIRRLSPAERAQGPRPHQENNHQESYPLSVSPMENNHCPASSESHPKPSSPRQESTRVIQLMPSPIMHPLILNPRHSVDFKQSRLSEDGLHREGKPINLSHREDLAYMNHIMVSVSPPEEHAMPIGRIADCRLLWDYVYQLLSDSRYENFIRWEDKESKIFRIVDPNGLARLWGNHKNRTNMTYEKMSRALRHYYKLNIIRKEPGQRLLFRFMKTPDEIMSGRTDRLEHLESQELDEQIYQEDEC

Chain of CRX (O43186 whole entry): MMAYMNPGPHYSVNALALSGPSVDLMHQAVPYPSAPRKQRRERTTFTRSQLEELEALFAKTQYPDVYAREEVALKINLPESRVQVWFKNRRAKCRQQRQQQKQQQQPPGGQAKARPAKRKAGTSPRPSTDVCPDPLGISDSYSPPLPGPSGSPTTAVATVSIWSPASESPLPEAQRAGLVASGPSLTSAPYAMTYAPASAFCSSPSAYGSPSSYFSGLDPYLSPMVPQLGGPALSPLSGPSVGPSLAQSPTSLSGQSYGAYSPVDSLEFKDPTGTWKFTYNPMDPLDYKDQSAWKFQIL
Chain of ETV1 (P50549 whole entry): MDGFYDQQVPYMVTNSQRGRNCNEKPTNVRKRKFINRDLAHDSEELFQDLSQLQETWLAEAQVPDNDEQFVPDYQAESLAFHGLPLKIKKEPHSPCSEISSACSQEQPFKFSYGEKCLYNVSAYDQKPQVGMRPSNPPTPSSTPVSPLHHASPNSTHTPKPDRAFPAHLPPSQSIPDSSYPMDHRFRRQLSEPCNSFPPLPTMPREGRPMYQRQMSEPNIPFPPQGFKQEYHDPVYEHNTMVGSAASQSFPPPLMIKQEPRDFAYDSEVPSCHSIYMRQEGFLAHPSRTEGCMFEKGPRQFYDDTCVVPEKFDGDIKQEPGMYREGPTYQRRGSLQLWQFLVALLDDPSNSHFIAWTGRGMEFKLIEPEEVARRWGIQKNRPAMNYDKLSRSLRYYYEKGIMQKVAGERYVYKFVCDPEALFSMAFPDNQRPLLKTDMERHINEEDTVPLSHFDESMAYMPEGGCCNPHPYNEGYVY

On to CTCCGA, for which the binding signal in assay [1] was 1.4 fold enrichment (6-mer frequency, TF over GST control); in [2], 1.3 fold enrichment (6-mer frequency, TF over GST control); in assay [3] it was 1.49 fold enrichment (6-mer frequency, TF over GST control); in assay [4], 1.51 fold enrichment (6-mer frequency, TF over GST control); in [5], 1.41 fold enrichment (6-mer frequency, TF over GST control); in assay [6], 1.36 fold enrichment (6-mer frequency, TF over GST control). Also, the binding signal in assay [7] was 1.19 fold enrichment (6-mer frequency, TF over GST control); in [8], 1.2 fold enrichment (6-mer frequency, TF over GST control); in assay [9], 1.3 fold enrichment (6-mer frequency, TF over GST control); in assay [10] it was 1.24 fold enrichment (6-mer frequency, TF over GST control); in [11] it was 1.41 fold enrichment (6-mer frequency, TF over GST control); in [12], 1.38 fold enrichment (6-mer frequency, TF over GST control). Moreover, the binding signal is 1.35 fold enrichment (6-mer frequency, TF over GST control) in assay [13]; 1.36 fold enrichment (6-mer frequency, TF over GST control) in assay [14]; 1.24 fold enrichment (6-mer frequency, TF over GST control) in assay [15]; 1.23 fold enrichment (6-mer frequency, TF over GST control) in assay [16]; 1.3 fold enrichment (6-mer frequency, TF over GST control) in assay [17]; 1.33 fold enrichment (6-mer frequency, TF over GST control) in [18].
